From PubChem BioAssay
An excerpt weighted towards active compounds, which were near 8% of everything screened.
SW480 rerep: A quantitative high throughput screen for small molecules that induce DNA re-replication in SW480 colon adenocarcinoma cells. 340,000 compounds, 1.8% hits. Potency, µM (series often up to 46.1 µM), for the others: at the top dose re-replication activation, most hits filed as activators. SW480 DNA re-replication, Hoechst DNA content imaging, 48 h; note: % of control where 0% means no effect; nearly all actives have a fitted effect of over 55% in size
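Readout is total intensity of Hoechst-stained nuclei, excited at 405 nm and collected at 500-530 nm. Compound treatment lasted 48 hr at 37 C in 5% CO2 before staining.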
HT1080NT lethal: qHTS for induction of synthetic lethality in tumor cells producing 2HG: qHTS for the HT-1080-NT fibrosarcoma cell line; HT-1080-NT fibrosarcoma viability, CellTiter-Glo ATP luminescence, 48 h; Potency, µM (titrated, usually from 46.1 µM), without a hit: top-dose activity, negative = less viability, hits mostly cytotoxic; 360,000 compounds, 1.6% hits; AID 686970, 2013;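 note: NT is the 2HG producing partner of a matched IDH1 knockdown line; 0% = DMSO-treated cells and -100% = media-only wells without cells; nearly all actives have a fitted effect of over 55% in size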
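Viability of the 2HG-overproducing fibrosarcoma line after 48 hours of compound exposure at 37 degrees C was determined by luminescence with CellTiter-Glo, and concentration-effect curves were then fitted and categorized.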
KB-V1 cytotox: qHTS assay for MDR1-selective chemotherapeutics: Primary screen using the drug-selected MDR subline cells KB-V1. 400,000 compounds, 3.4% hits. Potency, µM (titrated, usually from 46.1 µM), most hits filed as cytotoxic. KB-V1 MDR cells viability, CellTiter-Glo, 72 h; note: % is set by controls: 0 for no effect and ±100 for the full control effect; nearly all actives have a fitted effect of over 60% in size
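Luminescent ATP read-out (CellTiter-Glo, 10 min) measures survival of drug-selected KB-V1 MDR cells after 72 h, 37 degrees C compound exposure. Medium: phenol-red-free DMEM, 10% FBS. Values from fitted concentration-response curves.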
KB-3-1 tox: qHTS assay for MDR1-selective chemotherapeutics: Primary screen using the parental adenocarcinoma cell KB-3-1 | Potency, µM (top dose mostly 46.1 µM), hits mostly cytotoxic | KB-3-1 viability, CellTiter-Glo ATP luminescence, 72 h | 400,000 compounds, 1.4% hits; note: % is set by controls: 0 for no effect and ±100 for the full control effect; nearly all actives have a fitted effect of over 60% in size
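Screening of KB-3-1 cells (DMEM, 10% FBS, phenol-red free) ran from lowest to highest compound concentration; after 72 h at 37 °C viability was read luminescently and curves fitted.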
MCF10A rereplic: A quantitative high throughput screen for small molecules that induce DNA re-replication in MCF 10a normal breast cells; Potency, µM (top dose mostly 46.1 µM), for inactives: at the top dose activity, positive = re-replication, most hits filed as activators; 350,000 compounds, 2.9% hits; MCF 10A DNA re-replication, Hoechst nuclear intensity, 48 h; note: % of control where 0% means no effect; nearly all actives have a fitted effect of over 50% in size
HT1080 IDH1KD tx: qHTS for induction of synthetic lethality in tumor cells producing 2HG: qHTS for the HT-1080-IDH1KD cell line | HT-1080 IDH1 knockdown viability, ATP luminescence, 48 h | Potency, µM (titrated, usually from 46.1 µM), for the others: at the highest dose activity, negative = toxicity, most hits filed as cytotoxic | 360,000 compounds, 2% hits | AID 686971, 2013;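 note: 0% = DMSO wells and -100% = cell-free medium wells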
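Viability of IDH1-knockdown HT-1080 fibrosarcoma cells was assessed by CellTiter-Glo after 48 h at 37 °C with titrated compound; concentration-effect curves were classified by fit quality and response size.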
Numbers without * were called inactive; i = inactive; ? = inconclusive; . = no result shown; ! = repeats disagree; [ ] = dose if it differs, or a comment. Calls come from the whole dose curve; as a rule, active = well fitted curve in the direction sought with a large enough effect; inconclusive = small, poorly fitted or top-dose-only effect, or another doubt; inactive = no such curve, though single readings can be large; an effect the other way counts as inactive or inconclusive. Potency is the fitted concentration of half-maximal effect.

SMILES | SW480 rerep | HT1080NT lethal | KB-V1 cytotox | KB-3-1 tox | MCF10A rereplic | HT1080 IDH1KD tx
CC(C)N1CC(O)=C(c2nc3ccccc3[nH]2)C1=N | -1.3% | -4.3% | i | i | 8.1% | -4.2%
COc1ccccc1Cc1c(-c2ccc(F)cc2)nc2ccc(Cl)cn12 | . | -0.9% | i | i | . | 1.1%
Clc1cccc(Cl)c1C1Nc2cccc3cccc(c23)N1 | ? | ? | i | ? | 18.4µM* | ?
Cc1ccc(S(=O)(=O)N2CCN(C(=O)COc3ccc(Br)cc3)CC2)cc1 | -0.6% | -8.3% | 16.4µM* | i | 2.0% | -11.1%
O=C(NCc1ccco1)C1CCN(C(=O)c2cc3sccc3n2Cc2ccc(F)cc2)CC1 | -0.4% | ? | ? | i | 25.1% | ?
Cc1nn(Cc2ccc(F)cc2)c(C)c1NC(=O)c1cc(-c2ccco2)on1 | 0.1% | -8.3% | i | i | ? | -7.2%
CCn1c(=O)c(=O)[nH]c2c(=O)oc3ccc(S(=O)(=O)Nc4ccccc4)cc3c21 | -14.5% | 7.1% | i | i | -0.8% | 11.2%
CCCCCCCCCCCCN1[C@@H](CC(=O)O)c2cc(C(F)(F)F)ccc2S1(=O)=O | 22.9% | -7.9% | i | i | 16.4µM* | -11.2%
CCc1nnc(NC(=O)CSc2ncnc3scc(-c4ccc(C)cc4)c23)s1 | 4.4% | 4.6% | 6.51µM* | i | ? | 4.4%
CC(C)Cc1nc2oc3c(=O)[nH]cnc3c2c2c1CCCC2 | -82.5% | 7.2% | 18.4µM* | i | 1.4% | -8.7%
CCCc1cc(C(=O)N/N=C/c2ccc(CC)s2)c2ccccc2n1 | 20.6µM* | ? | 5.8µM* | ? | 7.31µM* | 3.66µM*
O=C(Nc1ccnn1C1CCN(Cc2cccc(O)c2)CC1)C1CCCC1 | -8.0% | 2.9% | i | i | 6.8% | -10.1%
CC1(C)Cc2c(sc(/N=C/N3CCCCCC3)c2C#N)C(C)(C)N1 | 0.5% | -6.6% | i | ? | 16.4µM* | ?
Cc1cccc(/C=C/c2onc(C)c2S(=O)(=O)N2CCC(C(=O)N3CCCCCC3)CC2)c1 | ? | -7.0% | i | i | 3.6% | -2.6%
CCCn1c(Cc2ccccc2)n[nH]c1=S | 4.0% | 3.8% | i | i | -3.7% | 7.8%
CN(CCC(=O)Nc1ccc2c(c1)OCO2)Cc1ccccc1 | -1.8% | -1.8% | i | i | -1.8% | -7.5%
CCOc1cc(/C=C2\CCC/C(=C\c3cc(Cl)c(O)c(OCC)c3)C2=O)cc(Cl)c1O | ? | 7.31µM* | ? | ? | ? | 5.8µM*
CN1CCN(c2ccc(Cl)cc2NC(=O)/C=C/c2cccc(F)c2)CC1 | ? | 11.6µM* | i | ? | 10.8% | 20.6µM*
Cc1ccc(C23CC4CC(CC(CN)(C4)C2)C3)cc1 | ? | 18.4µM* | ? | ? | ? | ?
CCn1c(CSc2nc3ccccc3s2)n[nH]c1=S | ? | ? | i | i | 23.5% | ?
CC1CCCN(C(=O)COc2ccc(-c3ccccc3)cc2)C1 (stereo unspecified) | 3.9% | -15.8% | i | i | ? | -9.9%
CCC(NC(=O)c1ccc2nc(Cc3ccc(OC)cc3)oc2c1)c1ccncc1 (stereo unspecified) | -15.8% | ? | i | ? | ? | 20.6µM*
COc1ccc(CCN2CCCC(CN(C)Cc3cc(OC)ccc3OC)C2)cc1 (stereo unspecified) | -6.8% | ? | i | i | 0.651µM* | -27.7%
Cc1cc(C)n(-c2ccc(C(=O)N3CCN(S(=O)(=O)c4cccc(Br)c4)CC3)cc2)n1 | 1.6% | -0.1% | i | ? | ? | -11.5%
CN1CCCC(OC(=O)c2ccccc2F)C1 (stereo unspecified) | -1.1% | 1.5% | i | i | -4.9% | 5.4%
SMILES | SW480 rerep | HT1080NT lethal | KB-V1 cytotox | KB-3-1 tox | MCF10A rereplic | HT1080 IDH1KD tx
Cn1c(C=O)c(C#Cc2ccccc2)c2ccccc21 | ? | 5.3% | i | ? | 8.2µM* | -25.7%
CC12c3ccccc3C(c3ccccc31)C1C(=O)N(c3cccnc3)C(=O)C12 (stereo unspecified) | -0.8% | 5.1% | 14.6µM* | i | 0.1% | 14.3%
Cc1cc(C)c(S(=O)(=O)Nc2ccccc2-c2ccccc2)c(C)c1 | 10.0% | -2.2% | 18.4µM* | ? | ? | -20.0%
Cc1ccc(/C=C2\SC(=S)N(CCC(=O)N3CCOCC3)C2=O)cc1 | ? | 0.3% | ? | 11.6µM* | -1.7% | 8.9%
Nc1cccc(Nc2nc(OC(C(F)(F)F)C(F)(F)F)nc(OC(C(F)(F)F)C(F)(F)F)n2)c1 | -0.2%[9.22 µM] | ? | 23.1µM* | 18.4µM* | ? | ?
Cc1cc(-c2nnc(-c3cccc(C(F)(F)F)c3)o2)no1 | -6.9% | 12.0% | i | i | -0.3% | 21.9%
Clc1ccc(-n2ncc3c(NCc4ccco4)ncnc32)cc1 | ? | -14.1% | ? | 5.01µM* | ? | ?
C[C@H](NC(=O)c1[nH]cnc1C(=O)Nc1ccc(CNC(=O)OC(C)(C)C)cc1)C(=O)OCc1ccccc1 | -3.5% | ? | ? | ? | ? | ?
CC(=O)c1ccc(NC(=O)N2CCc3ccccc3C2)cc1 | -3.1% | -0.8% | ? | i | 16.4% | -12.5%
Oc1cc2c(cc1O)[C@@H](c1ccccc1)CNCC2 | 19.3% | ? | i | i | 18.4µM* | ?
O=C(NCc1ccccc1Cl)c1cccc(OC2CCN(C(=O)C3CC3)CC2)c1 | 0.1% | -8.2% | 6.51µM* | ? | 12.7% | -4.3%
COCCN1CCC(CNCc2cn(-c3cc(C)ccc3C)nc2-c2ccccc2)C1 (stereo unspecified) | 11.6% | 25.9µM* | i | i | ? | ?
COC(=O)c1ccc2c(c1)sc(=NC(=O)c1ccc(S(=O)(=O)N3CCCCC3)cc1)n2C | . | . | ? | i | . | .
CCC(=O)NCC(c1ccc2c(c1)OCO2)N1CCN(c2ccccc2)CC1 (stereo unspecified) | . | . | i | i | . | .
COc1ccc(-c2nc(N)nc(C)c2Oc2ccccc2Br)c(O)c1 | ? | ? | ? | ? | 14.6µM* | -2.1%[9.24 µM]
O=C(O)c1cccc(Cn2c(Cl)c(/C=N/NC(=O)c3ccc(O)cc3)sc2=O)c1 | 3.1% | 1.8% | i | i | 1.0% | -2.0%
CCOC(=O)c1cccc(-n2cccc2/C=C2\NC(=O)N(CC(=O)O)C2=O)c1 | -4.0% | . | i | i | ? | .
COc1cc2c(c(OC)c1OC)-c1ccc(NC(=O)c3ccccc3)c(=O)cc1[C@@H](NC(C)=O)CC2 | 2.5% | 0.1% | i | i | -39.8% | 0.0%
O=C(c1cc(-c2cccs2)nn1-c1ccccc1)N1CCN(S(=O)(=O)c2ccccc2)CC1 | ? | -2.9% | 16.4µM* | i | 14.0% | 0.1%
Cc1nc(SCC(=O)NCc2ccc3c(c2)OCO3)c(C#N)c2c1CCCC2 | -12.4% | 4.4% | i | i | -2.2% | 2.4%
